The text below walks through data of PubChem BioAssay.

Experiment [1] deals with Human papillomavirus type 1a protein E7 (residues 44-93). Kind of experiment: HPV1a E7 fragment binders on microarrays, primary screen, biochemical, small-molecule microarray, residues 44-93, 635 nm fluorescence (AID 1108).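 Note: E7 fragment applied at 1 µg/mL in TBST for 1 h at 4 C; score combines spot fluorescence with its signal to noise ratio.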 To be noted: small-molecule microarray binding, fluorescence 635 nm; higher = more signal.
Experiment [2] can be described thus: modulators of HCV replicon luciferase signal, primary screen, HCV replication inhibitor project, Huh7 cells, luciferase reporter (AID 1109).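 Note: huh7 hepatoma cells harbouring a luciferase neomycin HCV replicon reporter; luciferase luminescence as measure of HCV replicon replication; test concentration not given here.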 To be noted: 48 h, higher = more signal. Background: A replicon is a self-replicating genome or part of one, used to study replication in cells.
Experiment [3] deals with Left-right determination factor 2 (Homo sapiens) (UniProt O00292). The experiment can be described thus: LEFTY2 binders on small-molecule microarrays, primary screen, biochemical, small-molecule microarray, 635 nm fluorescence scan (AID 1110). The following applies: LEFTY2 binding, higher = more signal.
Experiment [4] has as its target Calmodulin-1 (Homo sapiens) (UniProt P0DP23). Kind of experiment: CALM1 binders on microarrays, EGTA buffer, profiling panel, biochemical, small-molecule microarray, Cy5-labelled CALM1 (AID 1111).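 Note: labelled calmodulin applied in Tris saline Tween buffer holding calcium plus EGTA and DTT.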 The following applies: Cy5-CALM1 binding fluorescence, higher = more signal.
The target is the same in experiment [5]. The experiment can be described thus: calcium-bound CALM1 binders on microarrays, profiling panel, artefact control for SMM control-protein annotation, biochemical, small-molecule microarray, Cy5-labelled CALM1, plus calcium (AID 1112).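 Note: score merges spot fluorescence with signal to noise from triplicate slides.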 To be noted: Cy5-CALM1 binding fluorescence, higher = more signal.
A short description of experiment [6]: small-molecule microarray binders of probe aWnt5a, primary screen, biochemical, biotinylated probe, 635/667 nm fluorescence (AID 1113).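 Note: score merges 667 nm fluorescence intensity with signal-to-noise per printed feature.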 The following applies: higher = more signal.
Experiment [7] is described as follows: small-molecule microarray binders of probe aShh, primary screen, biochemical, biotinylated probe, 635/667 nm fluorescence (AID 1114).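 Note: probe is biotin-labelled aShh protein from a stem cell growth factor screen; measures binding of labelled protein to compounds printed on the slide; score merges feature fluorescence at 667 nm with signal-to-noise.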 The following applies: higher = more signal.
Experiment [8] in a line: small-molecule microarray binders of probe aNog, primary screen, biochemical, biotinylated probe, 635/667 nm fluorescence (AID 1115).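 Note: probe is biotinylated aNog protein used at 0.15 µg/mL for 1 h at 4 C; z-score combines 667 nm fluorescence of each spot with its signal to noise.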 To be noted: higher = more signal.
The target of experiment [9] is Torsin-1A-interacting protein 1 (Homo sapiens) (UniProt Q5JTV8). Kind of experiment: LAP1 binders from COS7 cell lysate, primary screen, small-molecule microarray, 635/667 nm fluorescence (AID 1116). The following applies: COS7-hLAP1 lysate binding, 635 nm fluorescence, higher = more signal.
The target of experiment [10] is Alpha-bungarotoxin (Bungarus multicinctus) (UniProt P60615). Kind of experiment: alpha-bungarotoxin binders on microarray, profiling panel, artefact control for SMM control protein annotation, biochemical, small-molecule microarray, Alexa647 label, 635/667 nm fluorescence (AID 1117). The following applies: alpha-BTX-A647 binding fluorescence, higher = more signal.
The target of a further experiment is Albumin (Bos taurus) (UniProt P02769). Kind of experiment: bovine serum albumin binders on microarray, profiling panel, artefact control for SMM control protein annotation, biochemical, small-molecule microarray, Alexa647 label, 635/667 nm fluorescence (AID 1118).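 Note: score merges 667 nm emission intensity and signal-to-noise per printed compound spot.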 The following applies: BSA-A647 binding, fluorescence 635 nm, higher = more signal.
Experiment [11] in a line: small-molecule microarray binders of probe aXIP, primary screen, biochemical, NeuroSMM set, 635/667 nm fluorescence (AID 1119).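 Note: probe is the protein aXip251-270 applied at 1 µg/mL to compound-printed slides; binding of probe to printed compounds measured as 667 nm fluorescence plus signal to noise.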 The following applies: higher = more signal, called active from +8 up or from −8 down.
A short description of experiment [12]: small-molecule binders of probe aNOTCH3, primary screen, biochemical, small-molecule microarray, 635/667 nm fluorescence (AID 1120).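 Note: probe is a biotin-tagged antibody raised against NOTCH3 rather than NOTCH3 protein; score merges spot fluorescence near 667 nm with spot signal to noise.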 To be noted: higher = more signal.
Experiment [13] can be described thus: small-molecule binders of probe aNOTCH2, primary screen, biochemical, small-molecule microarray, 635/667 nm fluorescence (AID 1121).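 Note: score merges feature fluorescence read at 667 nm with its signal to noise.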 The following applies: higher = more signal.
For experiment [14], the target named is Carbonic anhydrase 2 (Homo sapiens) (UniProt P00918). Kind of experiment: CAII small-molecule binders, profiling panel, biochemical, small-molecule microarray, Alexa647-labelled CAII (AID 1122). The following applies: CAII-A647 binding fluorescence, higher = more signal.
Experiment [15] is described as follows: COS7 lysate on small-molecule microarray, probe aHis, 635 nm (AID 1123).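 Note: z-score combines 667nm fluorescence intensity with signal-to-noise per printed compound spot.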 To be noted: COS7 cell lysate, fluorescence, higher = more signal.
The nature of experiment [16]: compound binding in COS7 lysate, probe aLAP1, primary screen, cell lysate, small-molecule microarray (AID 1124).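 Note: lysate comes from COS7 cells expressing LAP1 and is applied at 0.3 µg/mL; score merges spot fluorescence near 667 nm with signal-to-noise over triplicate slides.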 To be noted: probe aLAP1, fluorescence, higher = more signal.
The subject of another experiment is Sam68 (KHDRBS1). The experiment can be described thus: Sam68 small-molecule binders, primary screen, biochemical, small-molecule microarray, 635 nm fluorescence (AID 1125).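 Note: score merges 667 nm channel intensity with signal to noise over triplicate slides.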 The following applies: small-molecule microarray binding, higher = more signal.
Experiment [17] concerns Chordin-like protein 2 (CHRDL2). The experiment can be described thus: CHRDL2 small-molecule binders, primary screen, biochemical, small-molecule microarray, 635 nm fluorescence (AID 1126).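 Note: printed compound slides probed with Chrdl2 protein at 4 µg/mL for 1 h at 4 C; score merges 667 nm emission intensity with signal to noise over three replicate slides.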 To be noted: small-molecule microarray binding, fluorescence 635 nm; higher = more signal.
For experiment [18], the target named is Concanavalin-A (Canavalia ensiformis) (UniProt P02866). The experiment can be described thus: ConA small-molecule binders, primary screen, artefact control for SMM control protein annotation, biochemical, small-molecule microarray, Alexa647 label, 635 nm (AID 1127).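 Note: z combines 667 nm emission intensity with signal-to-noise across three replicate slides.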 To be noted: ConA-A647 binding fluorescence, higher = more signal.

Calls of active or inactive are those of the source.

Concanavalin-A (Canavalia ensiformis), sequence (P02866 whole entry, looked up): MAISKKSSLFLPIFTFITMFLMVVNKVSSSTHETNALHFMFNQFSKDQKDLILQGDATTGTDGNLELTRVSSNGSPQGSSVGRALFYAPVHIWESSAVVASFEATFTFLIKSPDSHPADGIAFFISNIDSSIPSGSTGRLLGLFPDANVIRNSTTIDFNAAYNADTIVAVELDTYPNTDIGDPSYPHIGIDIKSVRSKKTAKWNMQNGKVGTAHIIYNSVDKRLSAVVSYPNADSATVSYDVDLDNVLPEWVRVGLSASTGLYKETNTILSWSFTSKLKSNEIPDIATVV
Left-right determination factor 2 (Homo sapiens), sequence (O00292 whole entry, looked up): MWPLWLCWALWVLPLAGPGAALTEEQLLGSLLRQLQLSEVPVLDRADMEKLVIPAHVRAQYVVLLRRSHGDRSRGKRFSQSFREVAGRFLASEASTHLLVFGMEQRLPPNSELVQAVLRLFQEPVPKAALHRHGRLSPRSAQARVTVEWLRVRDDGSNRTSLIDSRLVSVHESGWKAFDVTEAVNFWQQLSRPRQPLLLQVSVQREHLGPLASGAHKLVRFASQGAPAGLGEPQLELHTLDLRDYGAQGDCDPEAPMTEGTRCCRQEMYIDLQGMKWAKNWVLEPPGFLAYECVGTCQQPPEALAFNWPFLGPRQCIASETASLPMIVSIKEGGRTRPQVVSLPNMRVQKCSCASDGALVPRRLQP
Alpha-bungarotoxin (Bungarus multicinctus), sequence (P60615 whole entry, looked up): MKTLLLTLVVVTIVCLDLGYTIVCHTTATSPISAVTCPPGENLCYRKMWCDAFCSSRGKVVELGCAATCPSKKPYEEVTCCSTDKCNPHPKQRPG
Torsin-1A-interacting protein 1 (Homo sapiens), sequence (Q5JTV8 whole entry, looked up): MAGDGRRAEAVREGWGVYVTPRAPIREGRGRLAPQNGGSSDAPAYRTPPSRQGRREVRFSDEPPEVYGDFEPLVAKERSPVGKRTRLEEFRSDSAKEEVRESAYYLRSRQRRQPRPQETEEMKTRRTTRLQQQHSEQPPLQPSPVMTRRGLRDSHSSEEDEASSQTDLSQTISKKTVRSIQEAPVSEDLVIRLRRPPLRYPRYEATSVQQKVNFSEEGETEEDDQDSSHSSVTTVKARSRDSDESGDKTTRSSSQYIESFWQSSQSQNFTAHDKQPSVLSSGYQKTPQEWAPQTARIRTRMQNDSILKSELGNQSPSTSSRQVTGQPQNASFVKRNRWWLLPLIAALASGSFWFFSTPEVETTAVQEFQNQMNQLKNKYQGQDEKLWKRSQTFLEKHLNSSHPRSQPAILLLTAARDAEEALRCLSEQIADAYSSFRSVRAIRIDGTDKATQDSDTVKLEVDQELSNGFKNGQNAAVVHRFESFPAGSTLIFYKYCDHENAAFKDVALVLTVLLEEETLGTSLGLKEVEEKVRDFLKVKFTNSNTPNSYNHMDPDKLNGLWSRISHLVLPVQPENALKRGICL
Albumin (Bos taurus), sequence (P02769 whole entry, looked up): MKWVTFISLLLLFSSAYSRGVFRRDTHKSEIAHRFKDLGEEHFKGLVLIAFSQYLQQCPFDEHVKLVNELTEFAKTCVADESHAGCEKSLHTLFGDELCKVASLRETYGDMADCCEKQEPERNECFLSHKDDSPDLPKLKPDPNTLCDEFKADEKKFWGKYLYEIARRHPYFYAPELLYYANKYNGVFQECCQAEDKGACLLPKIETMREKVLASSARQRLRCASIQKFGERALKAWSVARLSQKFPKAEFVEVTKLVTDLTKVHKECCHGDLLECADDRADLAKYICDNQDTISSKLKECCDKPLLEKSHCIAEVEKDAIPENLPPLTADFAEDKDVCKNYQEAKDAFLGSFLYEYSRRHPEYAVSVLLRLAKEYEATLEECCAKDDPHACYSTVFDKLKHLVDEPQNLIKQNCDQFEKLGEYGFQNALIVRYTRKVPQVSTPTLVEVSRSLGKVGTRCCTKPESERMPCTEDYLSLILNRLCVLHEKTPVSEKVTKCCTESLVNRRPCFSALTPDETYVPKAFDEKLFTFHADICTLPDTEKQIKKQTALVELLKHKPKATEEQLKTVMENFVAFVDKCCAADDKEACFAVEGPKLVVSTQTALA

Consider `CC(C)NC(=O)[C@@]1(Cc2ccccc2I)c2ccccc2C(=O)N(Cc2ccccc2Cl)[C@H]1c1ccc(CO)cc1`, for which the composite z-score was 1.37 in [1]; 0.45 in experiment [3]; 0.789 in experiment [4]; -0.129 in [5]; 0.0077 in experiment [6]; 0.0062 in experiment [7]. The composite z-score in experiment [8] is 0.0139; in [9] it was 0.795; in experiment [10], 1.28; with Albumin (Bos taurus), 0.0517; in experiment [12], -0.0573; in experiment [13] it was -0.0741. Besides, the composite z-score in experiment [14] was 0.506; in experiment [15], 1.73; in experiment [16], -0.0064; with Sam68 (KHDRBS1), 1.29; in [17], 0.432; in [18] it was 1.1. Besides, in experiment [2], the z-score is -1.97. For the same compound, the composite Z-score in [11] was 0.786 (inactive).
For `CC(=O)NCCCC[C@@H]1NC(=O)[C@H]2C[C@@H](C(=O)NCCCCCNC(=O)CS)[C@@H](c3ccc(O)cc3)N2C1=O`, the composite z-score in experiment [1] is 0.46; in experiment [3], -0.574; in [4], 0.362; in experiment [5] it was 0.438; in experiment [6] it was -0.0919; in experiment [7], -0.0035. For the same compound, the composite z-score was -0.196 in [8]; 0.177 in experiment [9]; 0.117 in experiment [10]; -0.16 in the experiment with Albumin (Bos taurus); -0.136 in experiment [12]; -0.133 in experiment [13]. Further, the composite z-score is 0.704 in experiment [14]; 1.07 in experiment [15]; -0.269 in [16]; 0.338 with Sam68 (KHDRBS1); -0.105 in experiment [17]; 0.509 in experiment [18]. Besides, in experiment [2], the z-score was -0.0987. Further, the composite Z-score in [11] is -0.249 (inactive).
On to `C#CCOc1ccc(C[C@@H](C(=O)OC)N(CC#C)[C@@H](/C=C/C2CC2)[C@H](O)Cc2ccccc2)cc1`, for which the composite z-score in experiment [1] is -0.802; in experiment [3], -0.336; in [4], -1.1; in experiment [5], -1.69; in experiment [6], -0.2; in experiment [7], -0.221. In addition, the composite z-score in experiment [8] was -0.337; in experiment [9], 0.255; in [10], -0.335; with Albumin (Bos taurus), -0.485; in experiment [12], -0.19; in experiment [13] it was -0.208. Besides, the composite z-score in experiment [14] was 0.0591; in [15], -0.148; in experiment [16] it was 0.286; in the experiment on Sam68 (KHDRBS1), -0.51; in experiment [17], 0.212; in experiment [18] it was -0.557. In addition, the z-score in experiment [2] is -2.06. In experiment [11], the composite Z-score was -0.423 (inactive).
With `C#CCNCc1ccccc1`, the composite z-score in experiment [1] is 0.297; in experiment [3] it was 0.689; in experiment [4], -0.389; in experiment [5], -0.163; in experiment [6], -0.213; in [7] it was -0.291. In addition, the composite z-score in [8] was -0.213; in experiment [9], 0.195; in experiment [10], 0.34; in the experiment with Albumin (Bos taurus), -0.172; in experiment [12], -0.201; in experiment [13], -0.117. Further, the composite z-score is -0.0848 in experiment [14]; -0.0833 in experiment [15]; 0.149 in [16]; 0.44 in the experiment with Sam68 (KHDRBS1); 0.128 in experiment [17]; 0.159 in experiment [18]. For the same compound, the z-score in [2] was 0.141. For the same compound, the composite Z-score in experiment [11] was 0.204 (inactive).
Regarding `O=C1O[C@H](c2ccccc2)[C@H](c2ccccc2)N2[C@H]1[C@@H](C(=O)N1CCN(c3ncccn3)CC1)[C@]1(C(=O)Nc3ccc(C#CC4=CCCCC4)cc31)[C@H]2c1ccccc1OCCO`, the composite z-score was 0.379 in experiment [1]; 0.818 in [3]; 0.858 in [4]; -0.198 in [5]; 0.212 in experiment [6]; 0.299 in experiment [7]. For the same compound, the composite z-score came to 0.998 in experiment [8]; 0.201 in experiment [9]; 1.59 in experiment [10]; 0.28 with Albumin (Bos taurus); 0.503 in [12]; 0.123 in experiment [13]. Also, the composite z-score in experiment [14] turned out to be 0.491; in experiment [15] it was 1.88; in experiment [16] it was 1.19; with Sam68 (KHDRBS1) it was 1.28; in [17] it was 0.646; in experiment [18], 1.16. In addition, the z-score in [2] was -1.67. In addition, the composite Z-score in [11] is -0.0798 (inactive).
For the compound `CC(C)CCC[C@@H](C)[C@H]1CC[C@@]2(C)C3=C(CC[C@]12C)[C@@]1(C)CC[C@H](OC(=O)c2ccc(C(F)(F)F)nc2)C(C)(C)C1CC3` (stereo not given in full), the composite z-score is 0.592 in [1]; 0.31 in [3]; -0.0347 in experiment [4]; -0.337 in experiment [5]; -0.162 in experiment [6]; 0.0141 in [7]. Besides, the composite z-score was -0.68 in experiment [8]; 0.69 in experiment [9]; 0.328 in experiment [10]; 0.326 with Albumin (Bos taurus); -0.111 in [12]; -0.17 in [13]. The composite z-score was -0.0684 in [14]; 0.493 in experiment [15]; 0.0819 in experiment [16]; 0.42 in the experiment on Sam68 (KHDRBS1); 0.827 in experiment [17]; 0.311 in experiment [18]. Further, the z-score in [2] was found to be 0.336. Further, in experiment [11], the composite Z-score is -0.0967 (inactive).
